High-throughput results from PubChem.
TDP1 cell noCPT: qHTS for Inhibitors of human tyrosyl-DNA phosphodiesterase 1 (TDP1): qHTS in cells in absence of CPT | DT40 Tdp1-/- hTDP1 cells, no CPT, ATP luminescence, 48 h | 15% of 420,000 active | AID 686978, 2013 | Potency, µM (doses to about 46.2 µM), usual class: inhibitors; further: nearly all actives have a fitted effect of over 55% in size
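No-CPT arm: Tdp1-/-;hTDP1 DT40 cells (400/well) plus compounds, incubated ≥48 hr at 37 °C. Readout CellTiter-Glo luminescence.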
HepG2 tox: HepG2 cytotoxicity, counter-screen for TGF-b inhibitors; HepG2 CAGA-GFP viability, ATP luminescence, 18 h; Potency, µM (highest dose often 46.1 µM), usual class: cytotoxic; 0.76% of 410,000 active; AID 588856
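CellTiter-Glo luminescence gave cytotoxicity after 18 hours at 37 degrees C. The cells were HepG2 CAGA-GFP in 1% FBS DMEM, stimulated with 500 pg/mL TGF-beta after compound addition. %Activity was normalised to no-cell wells (complete cell-killing) and DMSO (no toxicity), and curves were fitted and classified.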
DT40 TDP1 CPT: DT40-hTDP1 cell growth loss with CPT. chicken DT40 Tdp1-/-;hTDP1 cells + 20 nM CPT, ATP luminescence, 48 h. 12% of 420,000 active. Potency, µM (series often up to 46.2 µM), actives largely listed as inhibitors. AID 686979; further: nearly all actives have a fitted effect of over 55% in size
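Cell growth measured by CellTiter-Glo luminescence after a minimum 48 h, 37 C compound exposure with 20 nM CPT in Tdp1-knockout DT40 cells stably expressing hTDP1, seeded 400/well; qHTS titration format.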
TDP1 block: inhibitors of human tyrosyl-DNA phosphodiesterase TDP1. recombinant TDP1, AlphaScreen DNA substrate cleavage. 0.28% of 350,000 active. Q9NUW8. Potency, µM (titrated, usually from 130 µM), actives largely listed as inhibitors; further: nearly all actives have a fitted effect of over 40% in size
Target sequence (Q9NUW8 whole entry, looked up): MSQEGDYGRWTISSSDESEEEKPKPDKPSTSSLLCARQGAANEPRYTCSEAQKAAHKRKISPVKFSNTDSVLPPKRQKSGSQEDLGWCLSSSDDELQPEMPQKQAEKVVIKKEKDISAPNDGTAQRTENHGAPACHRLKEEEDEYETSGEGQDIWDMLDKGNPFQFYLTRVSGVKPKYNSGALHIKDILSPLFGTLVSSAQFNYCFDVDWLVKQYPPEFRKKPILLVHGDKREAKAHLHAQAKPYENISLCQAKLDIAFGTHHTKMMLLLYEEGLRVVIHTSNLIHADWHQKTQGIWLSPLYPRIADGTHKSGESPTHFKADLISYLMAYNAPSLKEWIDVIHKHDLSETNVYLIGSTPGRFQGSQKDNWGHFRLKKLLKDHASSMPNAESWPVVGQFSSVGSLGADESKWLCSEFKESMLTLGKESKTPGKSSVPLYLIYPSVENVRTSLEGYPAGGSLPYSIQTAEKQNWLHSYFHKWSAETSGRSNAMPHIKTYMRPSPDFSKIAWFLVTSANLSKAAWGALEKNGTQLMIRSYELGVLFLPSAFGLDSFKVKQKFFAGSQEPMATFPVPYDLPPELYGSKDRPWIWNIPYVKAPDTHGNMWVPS
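Recombinant E. coli-expressed Tdp1 (1 nM) preincubated with compound 15 min at RT, then 5'-biotin/3'-phosphotyrosine-FITC DNA substrate (15 nM) added for 5 min. AlphaScreen beads (10 ug/ml) added, 10 min RT; tyrosine-FITC cleavage read as signal loss.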
TGFb inhibitor: blocks TGF-b signaling; HepG2 CAGA-GFP TGF-b/SMAD3 reporter, GFP fluorescence, 18 h; TGF-beta stimulated, 500 pg/mL final; Potency, µM (highest dose often 46.1 µM), hits mostly inhibitors; 1.2% of 410,000 active; AID 588855; further: nearly all actives have a fitted effect of over 65% in size
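HEPG2 CAGA-GFP reporter cells (1000/well, DMEM with 1% FBS) received compounds, then recombinant TGF-beta at 500 pg/mL final for 18 hours at 37 degrees C. Per-cell GFP summed per well was normalised to unstimulated and stimulated DMSO controls before curve fitting.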
IL-1B inflam inh: blocks inflammasome-driven IL-1 beta release | THP-1 LPS/ATP IL-1B secretion, AlphaLISA, 16 h; active compounds read low | 4.7% of 360,000 active | activity change, % at 57.5 µM; in the data active means activity change below about -50%; inconclusive means mostly about -30% to -49%
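Secreted IL-1B measured by AlphaLISA bead assay after 16 h compound exposure of THP-1 cells; compounds (final up to 57.5 uM) added 1 h before LPS (250 ng/mL) and ATP (1.25 mM) stimulation; lower signal means less secretion.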
Hits are given with their value; n = inactive; u = inconclusive; x = no result shown; ! = not confirmed by another sample; [ ] = another dose, or the depositor's remark. Only some compounds are listed: those with a hit (about 19% of all), similar ones and a draw of the others. Unless noted, the call rests on the fitted dose curve; in most records, active means well fitted curve in the direction sought with a large enough effect; inconclusive means small, poorly fitted or top-dose-only effect, or another doubt; inactive means no such curve, though single readings can be large; an effect the other way counts as inactive or inconclusive.

SMILES	TDP1 cell noCPT	HepG2 tox	DT40 TDP1 CPT	TDP1 block	TGFb inhibitor	IL-1B inflam inh
Cc1ccc(N(CC(=O)Nc2c(C)n(C)n(-c3ccccc3)c2=O)S(C)(=O)=O)cc1C	n	n	n	n	n	n
COc1ccc2sc(-c3ccccc3OC)c(-c3ccc(OCCN(C)C)cc3)c2c1	21µM	16µM	16µM	n	16µM	u
Cc1ccc(-c2cc(C(=O)NCc3ccccn3)c3ccccc3n2)cc1	16µM	n	u	n	n	n
CCCCNc1cc(N2CCN(C3CCCCC3)CC2)c2noc3c2c1C(=O)c1ccccc1-3	5.2µM	n	5.2µM	n	n	x
CCOC(=O)c1c(NC(=O)CNCCOC)sc2c1CCCC2	12µM	n	u	n	n	n
Oc1c(N=NC(=S)Nc2ccccc2F)c2ccccc2n1Cc1ccccc1Cl	5.8µM	n	6.5µM	n	n	u
CCN(CC)CCn1c2c(c(SCC(=O)Nc3cccc(C(C)=O)c3)nc1=O)CCCC2	u	n	u	x	n	n
Cc1cnc(CNC(=O)c2csc([C@H]3C[C@H](O)[C@@H](CO)O3)n2)cn1	n	n	n	x	n	n
O=C(NC1(C(F)(F)F)NC(=O)N(CCc2ccccc2)C1=O)c1ccccc1F (centres undefined)	n	n	n	n	n	x
COc1ccccc1CNC(=O)CC1N=C2c3ccccc3N=C(SCC(=O)Nc3ccc(F)cc3)N2C1=O (centres undefined)	u	n	26µM	n	n	x
CCCCCN(C(=O)CCC(=O)OCC(=O)N1CCCCC1C)c1c(N)n(CCCC)c(=O)[nH]c1=O (centres undefined)	n	n	n	n	n	n
CCCCNC(=O)C[C@@H]1C[C@@]2(C(=O)OC)CCCCC=C2N(Cc2ccco2)C1=O	u	x	u	x	x	n
COc1ccc(CNC(=O)C2CCCN2c2nc(C)c3ccccc3n2)cc1 (centres undefined)	n	x	n[9.04 µM]	x	x	x
COc1cc(NC(=O)c2cccnc2)ccc1NC(=O)c1ccccc1Cl	u	n	n	n	n	-66
COC(=O)c1cccc(Nc2nc(-c3ccncc3)nc3ccccc23)c1	u	n	u	x	n	n
CC(=O)c1c(C)[nH]c(C(=O)N2CCN(c3ccc(F)cc3)CC2)c1C	u	n	14.1µM	n	n	n
CCN1C(=O)[C@H]2[C@H]3[C@H](O)[C@H](O)C/C(=N/O[C@@H](C)c4cn([C@H]5COC[C@H]5O)nn4)[C@@H]3CC[C@@H]2C1=O	x	x	x	n[21 µM]	x	x
NNC(=O)c1ccc(C(=O)N(c2ccccc2)c2ccccc2)cc1	u	n	u	x	n	x
O=c1c2ccccc2[nH]c2ccccc12	16µM	n	8.2µM	n	n	n
CC(C)(C)n1ncc2c(=O)n(Cc3ccc(Cl)c(OC(F)(F)F)c3)cnc21	x	n	x	x	u	x
CCOc1ccc(CN(C)C(=O)c2cccc(S(=O)(=O)Nc3ccccc3OC)c2)cc1OC	15µM	n	u	x	n	n
CCOC(=O)c1c(NC(=O)C2C3C=CC(C3)C2C(=O)O)sc2c1CCCC2 (centres undefined)	u	n	u	n	n	n
COc1cc(C(=O)NC(=S)Nc2ccccc2N2CCOCC2)cc(OC)c1OC	12µM	n	18µM	n	n	n
COc1ccc(/C=C/C(=O)Nc2cc(S(=O)(=O)N3CCOCC3)ccc2C)cc1OC	n	n	n	n	n	n
CC(C)Cn1c(=O)c2ccccc2n2c(CCC(=O)Nc3cccc(Cl)c3)nnc12	16.4µM	n	u	n	n	x
SMILES	TDP1 cell noCPT	HepG2 tox	DT40 TDP1 CPT	TDP1 block	TGFb inhibitor	IL-1B inflam inh
CCOC(=O)N/N=C1/C[C@@H](O)[C@@H](O)[C@@H]2[C@@H]3C(=O)N(C4CCCCC4)C(=O)[C@H]3CC[C@H]12	x	x	x	n[21 µM]	x	x
Cc1ccc(NC(=O)C2CC(Cl)=CCC2C(=O)O)c([N+](=O)[O-])c1 (centres undefined)	u	n	n	n	n	n
CC(C)CCNC(=O)c1ccc2c(c1)N(Cc1ccccc1F)C(=O)c1ccccc1S2=O (centres undefined)	21µM	n	u	n	n	x
Cc1ccc(NC(=O)c2cc(N3C(=O)C=CC3=O)ccc2Cl)cc1C	4.6µM	n	5.2µM	n	u	n
Cc1ccc(N2CC(NC(=O)/C=C\c3ccc4c(c3)OCO4)CC2=O)cc1 (centres undefined)	u	n	n	n	n	x
COc1cccc(CNC(=O)c2ccc3c(c2)nnn3C2CCCC2)c1	n	n	u	n	u	x
Cc1ccc(-c2ccc(CCC(=O)O)n2-c2cccc(C(=O)O)c2)cc1	n	n	n	x	n	n
COc1ccc(-c2cccc3c2NC(=O)C3=O)cc1OC	15µM	n	18µM	n	n	n
CCOc1ccc(C2=NC(c3ccncc3)=Nc3ccc(C)cc3N2)cc1OCC	18µM	n	u	n	n	x
CN1CCC(=O)N([C@H](CSc2ccccc2)c2ccccc2)CC1	18µM!	n	u	x	n	n
COCCN(C(=O)COC(=O)c1ccc2[nH]c(C)c(C)c2c1)c1c(N)n(Cc2ccccc2)c(=O)[nH]c1=O	n	n	n	n	n	n
Cc1cc(C)c(NC(=O)Nc2ccccc2)c(C)n1	n	n	n	n	n	n
Cc1cnc(-n2ncc(C(=O)N(C)C3CCOC3)c2-c2cccs2)nc1-c1ccc(F)cc1 (centres undefined)	n	x	n[9.04 µM]	x	x	x
C=C1C=C(C(F)F)n2ncc(C(=O)N3CCN(c4ccccc4)CC3)c2N1	u	n	11µM	x	n	x
C/C(Cn1nnc([N+](=O)[O-])n1)=N\NC(=O)c1cccc(Cl)c1	u	n	16µM	n	u	n
COc1ccc(-c2nc(C(N)=O)c3[nH]c(=O)n(-c4cccc(Cl)c4)c3n2)cc1OC	21µM	n	u	n	u	n
O=C(Nc1ccc(Oc2cccnc2)cc1)c1cccc([N+](=O)[O-])c1	u	n	u	n	n	-56.3
COc1ccc(CCNC(=O)CCc2cn(Cc3ccc(C)cc3)c3ccccc23)cc1OC	15µM	n	13µM	n	u	x
COc1ccc(Cl)cc1NC(=O)c1cc2c(=O)n3ccccc3nc2s1	n	n	n	n	x	x
Cc1ccc(-c2nc(CS(=O)CC(=O)NCCc3ccc(Cl)cc3)c(C)o2)cc1 (centres undefined)	u	n	u	n	u	x
